Test results reported in the supplement of paper PMC10338343.
± gives the standard deviation.

Tested on: MILI (PIWIL2) piRISC loaded with piRNA #1 (26 nt);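 note: 1 nM active piRISC with 0.1 nM target library at 33 °C single turnover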
Assay: pre-steady-state target cleavage rate (min^-1); guide: piRNA #1 5'p-UGAGGUAGUAGGUUGUAUAGUAUCCA; higher = faster piRNA-guided slicing of the target
Details: auxiliary factor: 500 nM mouse GTSF1
In short: (§1)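 Active affinity-purified piRISC carrying one synthetic guide (1 nM) was mixed with a transcribed, DNA-blocked target RNA library […] in HEPES–potassium acetate buffer at 33 °C for 0–8 or 0–960 min, with or without 500 nM GTSF1 partner protein. Uncleaved targets were then sequenced and normalised to depth and to weakly complementary targets. Three trials were pooled, and k3 was capped at 0.0001 min^-1. A burst-and-steady-state fit was applied to obtain the pre-steady-state cleavage rate.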

Row | Sequence | pre-steady-state target cleavage rate
1 | GGAGACGAUUCUAUUCAACCUACUACCUCA | 0.231 ± 0.014
2 | GGAGUGGAUAGUUUACAACCUACUACCUCA | 0.11 ± 0.0082
3 | GGAGAGGAUACUAUACAACCUACUACCUA | 0.104 ± 0.013
4 | GGAGUGGAUACUAUACAACCUUCUACCUCA | 0.00895 ± 0.002
5 | GGAGACCUUACUAUACAACCUACUACCGUCA | 0.132 ± 0.02
6 | GGAGACCUUACGAUACAACCUACUACCUCA | 0.152 ± 0.017
7 | GGAGUGGAGUACUAUACAACCUACUACCUCA | 0.153 ± 0.0099
8 | GGAGUGGAUACUAUACAACCAACAACCUCA | 0.00386 ± 0.0015
9 | GGAGACGAUACUAUACAACUCUACUACCUCA | 0.00377 ± 0.0022
10 | GGAGACCUAUGGAUACAACCUACUACCUCA | 0.0189 ± 0.0046
11 | GGAGACCUAACUAUACAACCUACAACCUGA | 0.00865 ± 0.0074
12 | GGAGAGGAUACAAUACAAGCUACUACCUCA | 0.178 ± 0.017
13 | GGAGACCAUACUAUACAAGCUACUACCUCA | 0.253 ± 0.02
14 | GGAGACCUAUCAUAACAACCUACUACCUCA | 0.0143 ± 0.0053
15 | GGAGACGAUAGCUAUACAACCUACUACCUCA | 0.0779 ± 0.0075
16 | GGAGACCUUACUAUAUAACCUACUACCUCA | 0.124 ± 0.0081
17 | GGAGUGGAUACUAUACAACCUAGAACCUCA | 0.0036 ± 0.0022
18 | GGAGACCAUACUAUACAACCUACUCCCUCA | 0.106 ± 0.017
19 | GGAGACCAUACUAUACAACCUACUACCUCA [g2:g23:cont:t1A] | 0.178 ± 0.023
20 | GGAGAGGAUACUAUACAACCUACAACCACA | 0.00451 ± 0.0037

Row | Sequence | pre-steady-state target cleavage rate
21 | GGAGACCUUACUUUACAACCUAGUACCUCA | 0.047 ± 0.011
22 | GGAGACCAUACUAUACAACCUACCUACCUCA | 0.129 ± 0.017
23 | GGAGACCUAACUAUACAAGCUACUACGUCA | 0.152 ± 0.033
24 | GGAGUGGAUACUAUACUACGUACUACCUCA | 0.042 ± 0.0043
25 | GGAGACCUUACUAUACAAGCUACUACCACA | 0.266 ± 0.023
26 | GGAGACGAUACUAUACAACCUACUACCUCU [g2:g24:cont:t1U] | 0.24 ± 0.019
27 | GGAGACCUAUGUAUACAACCUACUACCUCCA | 0.0928 ± 0.016
28 | GGAGACGAUACUAAACAACCUACUACCUGA | 0.124 ± 0.02
29 | GGAGACCAUACAAUACAACCUACUACCUCA | 0.189 ± 0.023
30 | GGAGACCAUACUAUACAUCCUACUACCUGA | 0.23 ± 0.034
31 | GGAGACGAUACUAUACACCCUACUACCUCA | 0.081 ± 0.0091
32 | GGAGAGGAUACUAUAGAACCUACUACCACA | 0.0636 ± 0.0099
33 | GGAGUGGAUAGUAUACAACGUACUACCUCA | 0.0168 ± 0.0038
34 | GGAGACCUUACUAUAACAACCUACUACCUCA | 0.134 ± 0.013
35 | GGAGUGGAUACAUACAACCUACUACCUCA | 0.131 ± 0.011
36 | GGAGUGGAUACUAUACAAGCUAGUACCUCA | 0.0743 ± 0.014
37 | GGAGACGAUACUAAUACAACCUACUACCUCA | 0.134 ± 0.01
38 | GGAGUGGACACUAUACAACCUACUACCUCA | 0.241 ± 0.025
39 | GGAGAGGAUACUUUACAACCUACUACGUCA | 0.0429 ± 0.0069
40 | GGAGACGAUACUUUACAACCUAGUACCUCA | 0.0601 ± 0.017

Tested on: EfPiwi piRISC loaded with piRNA #1 (26 nt)
Assay: pre-steady-state target cleavage rate (min^-1); auxiliary factor: 500 nM Ephydatia muelleri Gtsf1; guide: piRNA #1 5'p-UGAGGUAGUAGGUUGUAUAGUAUCCA; MIWI and MILI are mouse PIWI proteins and EfPiwi is from a freshwater sponge; tags in brackets are library labels; higher = faster piRNA-guided slicing of the target
Details: not given
In short: as §1

Row | Sequence | pre-steady-state target cleavage rate
41 | GGAGACGAUUCUAUUCAACCUACUACCUCA | 0.00706 ± 0.0046
42 | GGAGUGGAUAGUUUACAACCUACUACCUCA | 0.00446 ± 0.0033
43 | GGAGAGGAUACUAUACAACCUACUACCUA | 0.217 ± 0.081
44 | GGAGUGGAUACUAUACAACCUUCUACCUCA | 0.0116 ± 0.0048
45 | GGAGACCUUACUAUACAACCUACUACCGUCA | 0.0112 ± 0.0047
46 | GGAGACCUUACGAUACAACCUACUACCUCA | 0.0548 ± 0.021
47 | GGAGUGGAGUACUAUACAACCUACUACCUCA | 0.0116 ± 0.0055
48 | GGAGUGGAUACUAUACAACCAACAACCUCA | 0.00217 ± 0.0016
49 | GGAGACGAUACUAUACAACUCUACUACCUCA | 0.00452 ± 0.0031
50 | GGAGACCUAUGGAUACAACCUACUACCUCA | 0.00946 ± 0.005
51 | GGAGACCUAACUAUACAACCUACAACCUGA | 0.00402 ± 0.0029
52 | GGAGAGGAUACAAUACAAGCUACUACCUCA | 0.0036 ± 0.0019
53 | GGAGACCAUACUAUACAAGCUACUACCUCA | 0.00377 ± 0.0015
54 | GGAGACCUAUCAUAACAACCUACUACCUCA | 0.00531 ± 0.0037
55 | GGAGACGAUAGCUAUACAACCUACUACCUCA | 0.0112 ± 0.0049
56 | GGAGACCUUACUAUAUAACCUACUACCUCA | 0.00964 ± 0.005
57 | GGAGUGGAUACUAUACAACCUAGAACCUCA | 0.00464 ± 0.0024
58 | GGAGACCAUACUAUACAACCUACUCCCUCA | 0.00669 ± 0.0039
59 | GGAGACCAUACUAUACAACCUACUACCUCA [g2:g23:cont:t1A] | 0.0141 ± 0.0046
60 | GGAGAGGAUACUAUACAACCUACAACCACA | 0.00436 ± 0.0017

Row | Sequence | pre-steady-state target cleavage rate
61 | GGAGACCUUACUUUACAACCUAGUACCUCA | 0.00395 ± 0.0033
62 | GGAGACCAUACUAUACAACCUACCUACCUCA | 0.00424 ± 0.0022
63 | GGAGACCUAACUAUACAAGCUACUACGUCA | 0.004 ± 0.0035
64 | GGAGUGGAUACUAUACUACGUACUACCUCA | 0.00381 ± 0.0021
65 | GGAGACCUUACUAUACAAGCUACUACCACA | 0.00275 ± 0.0027
66 | GGAGACGAUACUAUACAACCUACUACCUCU [g2:g24:cont:t1U] | 1.35 ± 0.49
67 | GGAGACCUAUGUAUACAACCUACUACCUCCA | 0.00535 ± 0.004
68 | GGAGACGAUACUAAACAACCUACUACCUGA | 0.00288 ± 0.0022
69 | GGAGACCAUACAAUACAACCUACUACCUCA | 0.0108 ± 0.0032
70 | GGAGACCAUACUAUACAUCCUACUACCUGA | 0.00312 ± 0.0018
71 | GGAGACGAUACUAUACACCCUACUACCUCA | 0.011 ± 0.0045
72 | GGAGAGGAUACUAUAGAACCUACUACCACA | 0.00261 ± 0.0014
73 | GGAGUGGAUAGUAUACAACGUACUACCUCA | 0.00231 ± 0.0021
74 | GGAGACCUUACUAUAACAACCUACUACCUCA | 0.00893 ± 0.0047
75 | GGAGUGGAUACAUACAACCUACUACCUCA | 0.131 ± 0.048
76 | GGAGUGGAUACUAUACAAGCUAGUACCUCA | 0.00287 ± 0.0014
77 | GGAGACGAUACUAAUACAACCUACUACCUCA | 0.0773 ± 0.031
78 | GGAGUGGACACUAUACAACCUACUACCUCA | 0.115 ± 0.041
79 | GGAGAGGAUACUUUACAACCUACUACGUCA | 0.00296 ± 0.0023
80 | GGAGACGAUACUUUACAACCUAGUACCUCA | 0.00252 ± 0.0017
